Test [1] is described as follows: qHTS assay to identify small molecule antagonists of the thyroid receptor (TR) signaling pathway - cell viability counter screen (AID 743064). Note: nearly all actives have a fitted effect of over 50% in size. Note: potency is the fitted concentration of half-maximal effect. The procedure, abridged: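 In rat pituitary GH3.TRE-Luc reporter cells co-exposed to compound and 1 nM T3 for 23.5 h, cytotoxicity was assessed with CellTiter-Fluor in the same wells, read by fluorescence.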
(qHTS replaces the single test concentration by a dilution series.)

A short description of test [2]: qHTS assay to identify small molecule antagonists of the thyroid receptor (TR) signaling pathway (AID 743065). Note: nearly all actives have a fitted effect of over 55% in size. Note: potency is the fitted concentration of half-maximal effect. An outline of the steps:
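GH3.TRE-Luc rat pituitary cells carrying two TR response elements driving luciferase were plated for 4 h, given compound plus 1 nM T3 (final), and incubated 23.5 h at 37 C. ONE-Glo luminescence measured reporter inhibition; CellTiter-Fluor fluorescence tracked cytotoxicity.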

The subject of test [3] is thyroid hormone receptor (rat, GH3 cells). Kind of test: qHTS assay to identify small molecule agonists of the thyroid receptor (TR) signaling pathway (AID 743066; calls by dose curve).
Test [4] can be described thus: qHTS assay to identify small molecule antagonists of the estrogen receptor alpha (ER-alpha) signaling pathway - cell viability counter screen (AID 743074; calls by dose curve;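 note: HEK293 cells carrying ER-alpha-UAS-bla reporter stimulated with 17beta-estradiol; nearly all actives have a fitted effect of over 45% in size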).
Test [5] can be described thus: qHTS assay to identify small molecule antagonists of the estrogen receptor alpha (ER-alpha) signaling pathway using the BG1 cell line - cell viability counter screen (AID 743081).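 Note: compound given together with 17beta-estradiol as the ER stimulus; nearly all actives have a fitted effect of over 45% in size.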 Note: potency is the fitted concentration of half-maximal effect.
Test [6] is described as follows: qHTS assay to identify small molecule that activate the aryl hydrocarbon receptor (AhR) signaling pathway - cell viability counter screen (AID 743086). Note: nearly all actives have a fitted effect of over 45% in size. Note: potency is the fitted concentration of half-maximal effect. An outline of the steps: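 HepG2-AhR-luc (HG2L7.5c1) cells, 4000/well, were preincubated 5 h at 37C, exposed to compound in qHTS format for 24 hr at 37C, then given CellTiter-Fluor for 30 min; viability was read as fluorescence in the reporter wells.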

Test [7] can be described thus: qHTS assay to identify small molecule antagonists of the peroxisome proliferator-activated receptor gamma (PPARg) signaling pathway - cell viability counter screen (AID 743194). Note: nearly all actives have a fitted effect of over 55% in size. Note: potency is the fitted concentration of half-maximal effect. An outline of the steps:
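PPARg-UAS-bla HEK293H cells were plated, rested 5 h at 37 C, then treated with compounds plus rosiglitazone (50 nM final) for 17 h at 37 C; viability was then read by CellTiter-Glo luminescence after 30 min at room temperature.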

The nature of test [8]: qHTS assay for small molecule agonists of the antioxidant response element (ARE) signaling pathway - cell viability counter screen (AID 743203; calls by dose curve; note: nearly all actives have a fitted effect of over 55% in size; note: potency is the fitted concentration of half-maximal effect). The procedure, abridged: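 ARE-bla HepG2 cells were plated, rested 5 h at 37C/5% CO2, then exposed to compounds in DMSO for 16 h. Viability was read as CellTiter-Glo luminescence after 30 min at room temperature, in the same wells as the ARE screen.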

A short description of test [9]: qHTS assay for small molecule activators of the heat shock response signaling pathway - cell viability counter screen (AID 743209). Note: nearly all actives have a fitted effect of over 50% in size. Note: potency is the fitted concentration of half-maximal effect. An outline of the steps:
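HSE-bla HeLa cells plated overnight, then exposed to Tox21 compounds (23 nL in DMSO) for 5 h at 37 C. After the bla reporter read, CellTiter-Glo was added in the same wells and luminescence read after 30 min at room temperature.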

The target in the next test is Aromatase (Homo sapiens) (UniProt P11511). Nature of the test: qHTS assay to identify aromatase inhibitors (AID 743083). Note: nearly all actives have a fitted effect of over 55% in size. Note: potency is the fitted concentration of half-maximal effect.
A short description of test [10]: qHTS assay to identify aromatase inhibitors - cell viability counter screen (AID 743084). Note: potency is the fitted concentration of half-maximal effect.
The target in test [11] is Aryl hydrocarbon receptor (Homo sapiens) (UniProt P35869). Nature of the test: qHTS assay to identify small molecule that activate the aryl hydrocarbon receptor (AhR) signaling pathway (AID 743085).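 For activation: HG2L7.5c1 human HepG2 liver cells with stably integrated DRE-driven firefly reporter; series mostly up to about 70 µM.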 Note: nearly all actives have a fitted effect of over 15% in size. Note: potency is the fitted concentration of half-maximal effect. The procedure, abridged: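 AhR agonist activity is inferred from enhanced light output of a DRE-controlled firefly luciferase reporter in HepG2 cells, measured with ONE-Glo following 24 h treatment at 37C.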

A short description of test [12]: qHTS assay for small molecule agonists of the antioxidant response element (ARE) signaling pathway (AID 743202; active = well fitted activation curve with a large enough effect in the signal ratio in the repeat runs, not every such curve was filed as active; inconclusive = weak or mixed curves, or effect the other way; inactive = no such curve, though single readings can be large or run the other way; the % refers to the signal ratio). An outline of the steps: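 Compounds delivered in DMSO to ARE-bla HepG2 cells (2,000 cells/well, pre-incubated 5 h) and left 16 h at 37 C. LiveBLAzer B/G FRET substrate then added for 2 h at RT before fluorescence reading.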
Test [13] is described as follows: qHTS assay for small molecule activators of the heat shock response signaling pathway (AID 743210; active = well fitted activation curve with a large enough effect in the signal ratio in the repeat runs, with a control signal flat, not every such curve was filed as active; inconclusive = weak or mixed curves; the % refers to the signal ratio; note: potency is the fitted concentration of half-maximal effect;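 for activation: HeLa cells with beta-lactamase reporter driven by heat shock elements; series mostly up to about 63 µM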). An outline of the steps: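 Reporter gene assay: HeLa cells stably bearing an HSE-bla construct, compound treatment 5 h at 37 C, LiveBLAzer substrate 2.5 h at RT, fluorescence intensity.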
The target of test [14] is Estrogen receptor (Homo sapiens) (UniProt P03372). Nature of the test: qHTS assay to identify small molecule antagonists of the estrogen receptor alpha (ER-alpha) signaling pathway (AID 743069; active = well fitted curve in the direction sought with a large enough effect in the signal ratio in the repeat runs, not every such curve was filed as active; inconclusive = weak or mixed curves, or effect the other way; inactive = no such curve, though single readings can be large or run the other way; the % refers to the signal ratio; note: potency is the fitted concentration of half-maximal effect). An outline of the steps: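 Estradiol-stimulated ER-alpha-UAS-bla HEK293 cells, 18 hr compound exposure at 37C. LiveBLAzer B/G substrate, 2 hr RT, fluorescence read.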
For test [15] the target is unchanged. Kind of test: qHTS assay to identify small molecule agonists of the estrogen receptor alpha (ER-alpha) signaling pathway (AID 743075; calls by dose curve;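 note: HEK293 GripTite cells with ER-alpha and UAS-driven beta-lactamase reporter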; note: potency is the fitted concentration of half-maximal effect).
The target is the same in test [16]. Kind of test: qHTS assay to identify small molecule agonists of the estrogen receptor alpha (ER-alpha) signaling pathway using the BG1 cell line (AID 743079). Note: nearly all actives have a fitted effect of over 20% in size. Note: potency is the fitted concentration of half-maximal effect.
The nature of test [17]: qHTS assay to identify small molecule antagonists of the estrogen receptor alpha (ER-alpha) signaling pathway using the BG1 cell line (AID 743080; calls by dose curve;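 note: BG1 cells stimulated with 17beta-estradiol alongside compound; series mostly up to about 70 µM; nearly all actives have a fitted effect of over 25% in size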). An outline of the steps: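 Quantitative HTS on the Tox21 10K library: BG1 cells with endogenous ER-alpha and ERE-luciferase reporter, 17beta-estradiol stimulation, 21.5 h compound exposure, luminescence endpoint with parallel fluorescence cytotoxicity counter-read.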

In test [18] the target is Peroxisome proliferator-activated receptor gamma (Homo sapiens) (UniProt P37231). Nature of the test: qHTS assay to identify small molecule agonists of the peroxisome proliferator-activated receptor gamma (PPARg) signaling pathway (AID 743094; active = well fitted activation curve with a large enough effect in the signal ratio in the repeat runs, not every such curve was filed as active; inconclusive = weak or mixed curves, or effect the other way; inactive = no such curve, though single readings can be large or run the other way; the % refers to the signal ratio). An outline of the steps:
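GeneBLAzer PPARg UAS-bla HEK293H cells were plated, rested 5 h, then exposed to compounds for 17 h at 37C. Beta-lactamase activity was read by LiveBLAzer B/G FRET substrate fluorescence after 1 h at room temperature.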

Each structure is given as a SMILES string. “And” between values parts separate entries of the source, which are not always exact repeats. Equal values may be shown once. Some compounds were tested as several samples or in several runs, with calls that do not always agree. The source made the active and inactive calls. Unless noted, calls come from the whole dose curve; as a rule, active = well fitted curve in the direction sought with a large enough effect in the repeat runs; inconclusive = weak or mixed curves; inactive = no such curve, though single readings can be large; an effect the other way counts as inactive or inconclusive.

Peroxisome proliferator-activated receptor gamma (Homo sapiens), sequence (P37231 whole entry, looked up): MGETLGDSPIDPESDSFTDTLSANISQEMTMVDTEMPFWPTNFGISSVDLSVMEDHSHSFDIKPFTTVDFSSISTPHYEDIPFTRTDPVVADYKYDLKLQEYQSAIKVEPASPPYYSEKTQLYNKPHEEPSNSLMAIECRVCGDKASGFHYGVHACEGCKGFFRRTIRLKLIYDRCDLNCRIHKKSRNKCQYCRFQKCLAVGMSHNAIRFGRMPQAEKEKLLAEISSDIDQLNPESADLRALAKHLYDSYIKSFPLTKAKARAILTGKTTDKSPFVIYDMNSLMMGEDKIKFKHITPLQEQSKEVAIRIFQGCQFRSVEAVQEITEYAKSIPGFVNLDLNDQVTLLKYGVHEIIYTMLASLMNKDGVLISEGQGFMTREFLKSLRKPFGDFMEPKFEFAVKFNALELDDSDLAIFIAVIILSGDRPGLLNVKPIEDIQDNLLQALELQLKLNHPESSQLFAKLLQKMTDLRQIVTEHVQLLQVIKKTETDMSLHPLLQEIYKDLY
Estrogen receptor (Homo sapiens), sequence (P03372 whole entry, looked up): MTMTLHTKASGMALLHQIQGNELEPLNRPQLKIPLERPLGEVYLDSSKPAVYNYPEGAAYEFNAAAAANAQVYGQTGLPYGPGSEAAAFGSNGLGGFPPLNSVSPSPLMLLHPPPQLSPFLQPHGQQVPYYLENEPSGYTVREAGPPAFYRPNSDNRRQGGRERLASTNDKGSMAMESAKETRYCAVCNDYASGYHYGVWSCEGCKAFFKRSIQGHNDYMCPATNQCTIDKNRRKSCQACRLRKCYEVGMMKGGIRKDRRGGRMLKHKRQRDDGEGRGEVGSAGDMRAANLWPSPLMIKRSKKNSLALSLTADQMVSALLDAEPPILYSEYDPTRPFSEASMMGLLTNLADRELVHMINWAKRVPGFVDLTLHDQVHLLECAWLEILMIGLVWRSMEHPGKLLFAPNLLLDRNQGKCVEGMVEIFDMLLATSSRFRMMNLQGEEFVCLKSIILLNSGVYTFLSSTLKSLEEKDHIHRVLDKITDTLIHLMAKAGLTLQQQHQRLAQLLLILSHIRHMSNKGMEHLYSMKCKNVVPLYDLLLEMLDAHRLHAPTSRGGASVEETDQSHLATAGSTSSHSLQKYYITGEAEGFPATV
Aromatase (Homo sapiens), sequence (P11511 whole entry, looked up): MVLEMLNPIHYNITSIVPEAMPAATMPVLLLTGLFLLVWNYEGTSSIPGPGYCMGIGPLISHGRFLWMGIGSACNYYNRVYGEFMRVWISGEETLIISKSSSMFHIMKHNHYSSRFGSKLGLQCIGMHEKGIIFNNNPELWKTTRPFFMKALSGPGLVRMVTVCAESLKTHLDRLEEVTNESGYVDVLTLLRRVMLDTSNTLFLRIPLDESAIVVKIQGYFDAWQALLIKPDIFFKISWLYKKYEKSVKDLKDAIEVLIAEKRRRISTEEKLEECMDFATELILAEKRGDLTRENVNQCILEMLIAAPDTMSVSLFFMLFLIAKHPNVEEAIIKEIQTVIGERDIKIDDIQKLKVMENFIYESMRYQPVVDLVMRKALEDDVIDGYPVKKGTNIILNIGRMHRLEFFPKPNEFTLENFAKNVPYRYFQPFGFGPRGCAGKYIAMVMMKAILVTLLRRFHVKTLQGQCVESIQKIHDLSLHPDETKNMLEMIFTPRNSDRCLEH
Aryl hydrocarbon receptor (Homo sapiens), sequence (P35869 whole entry, looked up): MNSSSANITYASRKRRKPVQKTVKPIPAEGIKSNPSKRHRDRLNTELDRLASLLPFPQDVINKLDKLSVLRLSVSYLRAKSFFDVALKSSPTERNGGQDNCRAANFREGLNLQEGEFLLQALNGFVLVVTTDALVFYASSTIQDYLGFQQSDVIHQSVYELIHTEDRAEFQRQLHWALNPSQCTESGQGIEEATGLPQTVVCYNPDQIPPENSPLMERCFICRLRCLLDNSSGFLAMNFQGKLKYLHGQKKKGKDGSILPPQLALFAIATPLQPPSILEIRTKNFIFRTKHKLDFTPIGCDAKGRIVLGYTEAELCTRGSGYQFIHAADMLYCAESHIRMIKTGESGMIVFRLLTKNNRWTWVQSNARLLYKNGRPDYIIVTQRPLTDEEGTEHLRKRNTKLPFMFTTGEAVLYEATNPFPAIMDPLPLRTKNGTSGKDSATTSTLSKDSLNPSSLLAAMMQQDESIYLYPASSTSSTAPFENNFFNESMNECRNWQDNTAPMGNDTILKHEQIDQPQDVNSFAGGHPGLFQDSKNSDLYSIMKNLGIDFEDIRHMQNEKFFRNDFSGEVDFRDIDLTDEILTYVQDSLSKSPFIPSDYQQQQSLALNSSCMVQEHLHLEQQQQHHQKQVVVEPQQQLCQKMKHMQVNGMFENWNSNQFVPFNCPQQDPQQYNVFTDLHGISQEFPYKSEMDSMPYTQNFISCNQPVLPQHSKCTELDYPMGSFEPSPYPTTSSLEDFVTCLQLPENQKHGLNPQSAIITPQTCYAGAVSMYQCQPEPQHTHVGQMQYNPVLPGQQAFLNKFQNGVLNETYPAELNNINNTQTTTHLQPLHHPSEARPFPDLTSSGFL

Consider `O=C1NC(=O)[C@@H]2CC=CC[C@H]12`, for which the Potency entry in test [1], in test [2], in test [4], in test [5], in test [6] and in test [7] was “inactive” each time. Also, the Potency entry in [8] and in [9] was “inactive” each time. In addition, in test [3], the outcome was inactive.

As for `COc1cccc2c1C(=O)c1c(O)c3c(c(O)c1C2=O)C[C@@](O)(C(C)=O)C[C@@H]3O[C@H]1C[C@H](N)[C@H](O)[C@H](C)O1`, the Potency in test [1] is 1.06 µM (active) and 218 nM (active); in [2] it was 596 nM (active) and 154 nM (active); in test [5] it was 21.1 µM (active) and 27.5 µM (active); with Aromatase (Homo sapiens), 3.76 µM (active) and 615 nM (active); in test [10], 10.6 µM (active) and 8.69 µM (active); in test [11], 2.45 µM (active). Also, the Potency in test [6] was 5.96 µM (active) and 24.5 µM (active); in test [7], 34.9 µM (active) and 33.5 µM (active); in test [8], 8.69 µM (active) and 13.3 µM (active). The Potency entry in [4] is “inactive”.

For the molecule `Cc1nc(-c2ccc(Cl)cc2)oc1COC(C)(C)C(=O)O`, the Potency entry in test [1], in test [2], in test [4], in test [5], in test [6] and in test [7] was “inactive” each time. Besides, the Potency result in test [12], in [8] and in test [13] was “inactive” throughout. For the same molecule, the molecule was called inactive in [3].

Take `NC(=S)NC(N)=S`: the Potency entry in test [1], in test [14], in test [4], in test [15], in test [16] and in [17] was “inactive” each time. Besides, the Potency result (in test [5]; with Aromatase (Homo sapiens); in test [10]; in [11]; in test [6]; in [7]) was “inactive” in each case. Moreover, the Potency entry in [8] and in test [9] was “inactive” throughout. The call in test [3] was inactive. Further, the Potency in test [13] is 34.7 µM (active).

For `C#CC1(O)CC[C@H]2[C@@H]3CCC4=CCCC[C@@H]4[C@H]3CC[C@@]21C` (stereo partly drawn), the Potency in [1] was 30.6 µM (active); in test [2], 30.6 µM (active); in [15], 57.4 nM [inconclusive] (active) and 77.6 nM [inconclusive] (active); in [16] it was 40.3 nM (active) and 21.7 nM (active); with Aromatase (Homo sapiens), “inactive and 61.1 µM (active)”; in test [10] it was “inactive and 54.5 µM (active)”. For the same molecule, the Potency in test [7] was 18.8 µM (active); in test [9] it was 11.9 µM (active). The Potency entry in test [14], in test [4], in [17], in test [5], in [11] and in [6] was “inactive” in each case. Further, the Potency result in [18] was “inactive”.

Regarding `COc1cc(S(=O)(=O)O)c(C)cc1N=Nc1c(O)ccc2cc(S(=O)(=O)O)ccc12`, the Potency in test [1] was 30.6 µM (active); in [5] it was 30.6 µM (active); in [10], 8.63 µM (active); in test [6], 9.69 µM (active). Besides, in [3], the outcome was inactive. Also, the Potency entry in [14], in test [4], in [15], in test [18], in test [7] and in test [12] was “inactive” in each case. In addition, the Potency result in test [8], in test [9] and in test [13] was “inactive” throughout.

With `CCCCCCCCCCCCOC(=O)c1ccc(O)cc1`, the Potency in [1] was 30.9 µM (active); in test [2], 27.5 µM (active); in test [14], 44 µM [inconclusive] (active); with Aromatase (Homo sapiens), 30.9 µM (active); in test [8], 61.6 µM (active). For the same molecule, the Potency result in test [4], in [15], in [16], in test [5], in test [11] and in test [18] was “inactive” each time.

For the molecule `O=C(Nc1ccc2c(O)c(N=Nc3ccc(N=Nc4ccc(S(=O)(=O)O)cc4)cc3)c(S(=O)(=O)O)cc2c1)c1ccccc1`, the Potency in [1] is 30.6 µM (active); in test [5], 27.3 µM (active); in [10] it was 8.63 µM (active); in test [6], 19.3 µM (active). Besides, the molecule was called inactive in [3]. Moreover, the Potency entry in test [14], in test [4], in test [15], in test [18], in [7] and in test [8] was “inactive” in each case. The Potency entry in test [9] and in [13] was “inactive” throughout.

Values taken from PubChem BioAssay (Tox21).
